Source: PubChem
An excerpt weighted towards active compounds, which were near 7.8% of everything screened.
HCV inh: HCV inhibition. AID 651820. Potency, µM (highest dose often 41.8 µM), for inactives: at the top dose activity change, negative = inhibition, usual class: inhibitors. 340,000 compounds, 3.4% hits. Huh7.5.1 HCVcc-Cre infection, luciferase reporter, 44 h; active = well fitted inhibition curve with a large enough effect; inconclusive = small, poorly fitted or top-dose-only effect, or another doubt; inactive = no such curve, though single readings can be large or run the other way; note: potency is the fitted concentration of half-maximal effect
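Cells seeded at 1,000/well and cultured 4 h, then compounds added followed by HCVcc-Cre virus (~0.5 moi). After 44 h further culture, luciferase substrate was added, plates held 15 min at room temperature, and luminescence read for 15 sec.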
Vaccinia mCherry: inhibitors of vaccinia virus infection (mCherry reporter signal); Potency, µM (series often up to 36.5 µM), for inactives: at the highest dose activity change, negative = inhibition, hits mostly inhibitors; AID 720579; Vaccinia virus mCherry reporter infection, fluorescence; 310,000 compounds, 0.63% hits; calls by dose curve; tested in A549 cells; note: potency is the fitted concentration of half-maximal effect; nearly all actives have a fitted effect of over 35% in size
Marburg entry inh: Marburg virus entry inhibition. 300,000 compounds, 1.8% hits. Potency, µM (titrated, usually from 37.8 µM), inactives show at the highest dose activity change, negative = inhibition, usual class: inhibitors. AID 540276. Marburg virus pseudotyped entry inhibition, cell reporter; calls by dose curve; tested in HEK293 cells; note: potency is the fitted concentration of half-maximal effect
LASV entry inh: blocks Lassa virus binding to or entry into cells; Potency, µM (titrated, usually from 37.9 µM), without a hit: top-dose activity change, negative = inhibition, hits mostly inhibitors; Lassa virus pseudotype entry inhibition, cell reporter; AID 540256; 300,000 compounds, 1.2% hits; calls by dose curve; tested in HEK293 cells; note: potency is the fitted concentration of half-maximal effect; nearly all actives have a fitted effect of over 50% in size
Vaccinia Venus: vaccinia inhibition (Venus reporter). Vaccinia virus Venus reporter expression, fluorescence. Potency, µM (top dose mostly 36.5 µM), without a hit: at the top dose activity change, negative = inhibition, hits mostly inhibitors. 330,000 compounds, 0.46% hits. AID 720580; calls by dose curve; tested in A549 cells; note: potency is the fitted concentration of half-maximal effect; nearly all actives have a fitted effect of over 30% in size
HCMV inh: human cytomegalovirus inhibition. HFF cells, HCMV-luciferase reporter, 72 h; stronger effect = lower value. activity change, negative = inhibition, % at 57.5 µM. 410,000 compounds, 4.5% hits. AID 1259415; in the data active = activity change below about -60%; inconclusive = no clear call, values can overlap the other calls; inactive = above about -39%
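Steps: HFFs plated, 16 h 37C; compounds added; HCMV-luciferase added to MOI 1 PFU/cell; 72 h 37C; OneGlo reagent, 5 min room temperature; luminescence read, normalized to controls.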
* hit, by the source's call; i = inactive; ? = inconclusive; / = no result given; ! = not active in a repeat; [ ] = remark or other dose. % is set by controls: 0 for no effect and ±100 for the full control effect.

SMILES	HCV inh	Vaccinia mCherry	Marburg entry inh	LASV entry inh	Vaccinia Venus	HCMV inh
CC(C)C[C@@H](CO)N(Cc1ccccc1)S(=O)(=O)N(Cc1ccccc1)[C@@H](CO)CC(C)C	-7%	?	/	/	22µM*	/
COc1ccc2[nH]cc(C(=O)CN(C)C)c2c1	1%	-1%	/	/	8%	39
CC(=O)N1CCCc2cc(S(=O)(=O)N(C)CC(=O)Nc3ccc(Cl)cc3C)ccc21	/	-2%	/	-17%[46.1 µM]	-23%	-22
CCOC(=O)Cc1csc(SCC(=O)Nc2cc(Cl)ccc2Oc2ccccc2)n1	10µM*	/	?	2%	-28%	-9
S=C(Nc1ccc(Nc2ccccc2)cc1)NC1CCCCCC1	?	?	?	?	-24%	-87*
Cc1ccc(S(=O)(=O)NC(=O)ON=Cc2ccc3c(c2)OCO3)cc1	/	/	/	/	/	-98*
O=C(NCc1ccc2c(c1)OCO2)c1ccc(CS(=O)Cc2ccc(Cl)cc2)o1 (configuration not stated)	11µM*	-17%	0%[46.1 µM]	?	-9%	-30
CCCCCn1c(=O)c(C(=O)Nc2ccccn2)c(O)c2ccccc21	?	/	/	/	/	-98*
COc1ccc(OC)c(NC(=O)c2ccc(OCC(=O)N3CCOCC3)c(OC)c2)c1	-11%	-1%	12%[46.1 µM]	-1%	-10%	19
COC(=O)C1=C(c2ccc(OCc3ccccc3)cc2)C[C@@H]2CC[C@H]1N2C(=O)NCCCc1ccccc1	6.3µM*	-17%	/	/	?	?
Cc1c(C(=O)N(C)C2CCOC2)sc2ncnc(NCC3(c4ccccc4)CCOCC3)c12 (configuration not stated)	/	-1%	/	/	-2%	/
COC(=O)C1=C(c2cccc(OCc3ccccc3)c2)C[C@@H]2CC[C@H]1N2C(=O)NCCCc1ccccc1	?	-21%	/	/	?	?
Cc1ccc(OCC(=O)Nc2ccc(O)c(-c3nc4ccccc4o3)c2)cc1	6%	-19%	-3%	?	?	-76*
CC12CCC(=O)N1C(C(=O)Nc1cc(Cl)ccc1N1CCCC1)CS2 (configuration not stated)	8.9µM*	i	?	9%	-14%	0
O=C(CS(=O)(=O)c1cccc2nsnc12)Nc1ccccc1	/	7%	/	9%[46.1 µM]	13%	6
O=C1Nc2ccccc2/C1=C/c1ccccc1F	?	-10%	-8%[46.1 µM]	1%[46.1 µM]	-24%	18
CN=C1SC(CC(=O)NCCc2ccc(OC)c(OC)c2)C(=O)N1C (configuration not stated)	-13%	-10%	?	7%[46.1 µM]	7%	-64*!
CC(C)(C)C1CCc2c(sc(NC(=O)Cn3nnc(-c4ccccc4Cl)n3)c2C#N)C1 (configuration not stated)	/	-9%	7%[46.1 µM]	6%[46.1 µM]	5%	-8
Cc1ccc(-c2nc3cccnc3o2)cc1NC(=O)COc1ccc(Cl)cc1C	?	/	?	-26%	/	-9
CCCn1c(SCC(=O)Nc2cc(Cl)ccc2OC)n[nH]c1=O	10µM*	/	-6%	-4%	-10%	39
Cc1cc(-c2ccccc2)cc(C)n1	3%	-3%	-11%[46.1 µM]	20%[46.1 µM]	3%	?
O=C(Cc1ccc(F)cc1)Nc1cccc(-c2nc3cccnc3s2)c1	/	-11%	?	-14%[46.1 µM]	-6%	?
CC(=O)c1ccc(C(=O)Nc2ccc(N3CCOCC3)cc2)cc1	-9%	/	16%	0%	-6%	16
CC(C)C[C@@H](CO)N(Cc1ccccc1)S(=O)(=O)N(Cc1ccccc1)[C@H](CO)CC(C)C	?	-27%	/	/	?	/
CCOC(=O)[C@]12CCCC=C1N(Cc1ccco1)C(=O)[C@H](CC(=O)N1CCSCC1)C2	/	-3%	/	/	-7%	-82*
